Assay results: PubChem BioAssay (NCI)
This is part of a sample that, as a whole, favours compounds with a hit. Of some 83,000 tested, about 20% had one in any assay.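 Activity criterion: percent growth below 10, measured after cells in 96-well plates were exposed to a single compound concentration for 48 hours.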 A number with no mark means an inactive call. Active and inactive are the calls of the source.

tested on: HL-60(TB) leukemia; experiment: NCI-60 one-dose screen, 48 h (100 = growth as untreated, 0 = no growth, -100 = all killed); settings: 10 µM unless noted

Row | SMILES | growth
1 | CC(C)OC(=O)c1cc(NC(=S)OC(C)C)ccc1Cl | 86.2%
2 | COc1cc(/C=C/C(=O)c2cc(OC)c(OC)c(OC)c2)ccc1Oc1nc2c(c(=O)n(C)c(=O)n2C)n1C | -13.1% (active)
3 | O=C(/C=C/c1cccs1)Nc1ncc(Cc2ccccc2F)s1 | -40.2% (active)
4 | O=c1nc2sc3nc4ccccc4cc3cc-2s1 | 99%
5 | CCC(C)(CC)c1ccc(O)c(C)c1 | 105%
6 | Cc1c(F)cccc1NC(=O)c1sc2nc3c(cc2c1N)CCCCC3 | 6.49% (active)
7 | O=C(Nc1ccccc1Cl)Oc1ccc2ccccc2c1 | 72.3%
8 | Cc1nccc2c3ccc(OCc4cn(-c5ccc(Cl)cc5)nn4)cc3n(CC(C)C)c12 | -49.4% (active)
9 | COc1ccc(NC(=O)Nc2ccc(-c3cccnc3)cc2N2CCC(CO)CC2)cc1 | 88.6%
10 | O=C(Nc1cc(F)cc2cccnc12)c1cnc(N2CCNCC2)cn1 | 77.1%
11 | O=C1NC(=O)C(Cc2ccc(OCc3ccc(-c4ccc(Cl)cc4Cl)cc3)cc2)S1 (stereo unspecified) | 56.9%
12 | O=c1[nH]cnc2c1ccn2C1OC(CO)C(O)C1O (stereo unspecified) | 34%
13 | O=[N+]([O-])c1cc(CCl)ccc1OCCBr | 119%
14 | CCCCCCCCCCCCCCCCCC1=NC(C)(C)CN1C(C)(C)CO | -66.9% (active)
15 | COc1ccc(NC(=O)c2cc(NCc3cc(O)ccc3O)ccc2O)cc1 | 43.8%
16 | C=C(C)[C@@H]1CCC[C@]2(C(=O)OC)CC[C@]3(C)[C@@H](CC[C@@H]4[C@@]5(C)CCCNC(C)(C)[C@@H]5CC[C@]43C)[C@@H]12 | 96.7%
